The values below come from PubChem BioAssay AID504607 (Sanford-Burnham Center for Chemical Genomics, 2011).

Screen size: about 6,200 compounds; about 4,800 (77%) were called active. So high a share suggests a set chosen from earlier hits. The list is a sample of the results. Unmarked numbers belong to inactive results.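 Rule for the calls: active = mean inhibition at 8 µM reaching about 37%, which flags the compound as non-specific (limit read from the data); inactive = the rest.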

The nature of this test: luminescence decrease from intact luciferase reporter – cell-based, single concentration, SaOS-2, counter-screen for Mdm2/MdmX interaction inhibitor project, confirmation (AID 504607).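 Note: p53-null SaOS-2 cells with luciferase driven by a doxycycline-inducible promoter; compound on cells about two nights before reading with doxycycline added after day one.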 The conditions noted are these: SaOS-2 full-length luciferase counterscreen, at 8 µM, hits give high values. A general note: In a reporter assay the amount or activity of a reporter protein is the signal.
A word on the inhibition: it is the drop in the measured response relative to a control, in per cent. With `CCOC(=O)c1c(-c2cccc(C)c2)csc1NC(=O)c1c(-c2ccccc2)noc1C`, the inhibition is 52.8% (active). As for `NC(N)=Nc1nc(-c2ccccc2)c2cc(Cl)ccc2n1`, the inhibition was 53.4% (active).

As for `CCOc1ccc(S(=O)(=O)Nc2cccc(C(=O)NCC3(N4CCCCC4)CCCCC3)c2)cc1`, the inhibition was 56.1% (active). As for `Cc1cccc(-n2ncc(Cl)c(Cl)c2=O)c1`, the inhibition is 0.23%.

For the compound `CCOC(=O)CC1C(=O)NCCN1c1nc2c(C)cccn2c(=O)c1/C=C1\SC(=S)N(C(C)CC)C1=O` (configuration not stated), the inhibition was 101% (active). For `CC(=O)Oc1c(C(=O)c2nnc(C)o2)c(=O)n(Cc2ccccc2)c2ccccc12`, the inhibition was 36.5% (active). For the compound `CC1(C)CC(N2CCN(C(c3ccccc3)c3ccccc3)CC2)=CC(=[N+]2CCCCC2)C1`, the inhibition is 55.6% (active). For `COc1ccc(-c2cn[nH]c2-c2ccc(OC)cc2)cc1`, the inhibition was 35.1%. Turning to `CCCOc1ccccc1C1CC(=O)Nc2cc3c(cc21)OCO3` (configuration not stated), the inhibition was 74.9% (active).

Turning to `CCCc1nc2c(c(=O)c3ccccc3n2C)c(=O)n1C1CCCCCC1`, the inhibition was 63.9% (active). Turning to `CC(C)(C)CC(C)(C)NCC(O)COCCOc1ccc(Br)cc1` (configuration not stated), the inhibition is 62.6% (active).

`COc1ccc(C2=Nn3c(nnc3-c3ccccc3OC)SC2)cc1OC1CCCC1`: the inhibition is 68.2% (active).

Regarding `COC(=O)c1c(NC(=O)COc2ccc(Cl)cc2Cl)sc2c1CC(C)(C)NC2(C)C`, the inhibition was 3.07%. The figure for `CC[n+]1cc(C)ccc1/C=C/c1ccc(N(C)C)cc1` is 37.8% (active); for `C[C@@H](NC(=O)OC(C)(C)C)c1nnc(S(=O)(=O)Cc2ccccc2)o1` it is 24.9%. With `Cc1nnc(N/N=C/c2ccccn2)[nH]c1=O`, the inhibition is 20.6%. With `COc1ccc(Nc2oc(-c3ccccc3Cl)nc2C#N)cc1` the figure was 79% (active); with `O=[N+]([O-])c1ccc(Oc2ccc(F)cc2Br)c2ccncc12`, 16%; with `COc1ccc(-c2n[nH]c(C)c2-c2ccc(OC)c(OC)c2)c(O)c1`, 53.7% (active). With `COc1ccc(NC(=O)/C(Cl)=C(/Cl)S(=O)Cc2ccc(C)cc2)cn1` (configuration not stated) the figure was 0.18%. For the compound `C=C(C)C(=O)O[C@H]1C/C(C)=C\C(=O)/C=C(\C)[C@H](O)[C@@H]2OC(=O)C(=C)[C@@H]21`, the inhibition is 51.4% (active). With `COc1cc(/C=N/NC(=O)Nc2ccccc2)ccc1OCCOc1ccccc1C` the figure was 62.6% (active); with `CCOc1cc(C(=O)N2CCc3cc(OC)c(OC)cc3C2)ccc1OC(F)F`, 86.4% (active).

As to `CC[C@]1(O)CC2CN(CCc3c([nH]c4ccccc34)[C@@](C(=O)OC)(c3cc4c(cc3OC)N(C=O)[C@H]3[C@@](O)(C(=O)OC)[C@H](OC(C)=O)[C@]5(CC)C=CCN6CC[C@]43[C@@H]65)C2)C1` (some centres not stated), the inhibition was 102% (active). The figure for `Cc1ccccc1NC(=O)CSc1nc2ccc(Nc3nc(N4CCOCC4)nc(N4CCOCC4)n3)cc2s1` is 81.4% (active). On to `COc1ccc(Cc2nnc(N/N=C/c3ccccc3O)[nH]c2=O)cc1OC`, for which the inhibition is 38.6% (active). Turning to `COc1ccc(/C=C/C(=O)Nc2ccc(C34CC5CC(CC(O)(C5)C3)C4)cc2)cc1OC`, the inhibition was 85.7% (active).

In the case of `COc1cc(OC)c2c(-c3cccc(-c4cccc(N)c4)c3)cc(=O)oc2c1`, the inhibition is 50.1% (active). With `CC1=C/C(=N\OS(=O)(=O)c2ccccc2)C=CC1=O` the figure was 45.1% (active); with `Oc1c(CN2CCN(c3ccc(F)cc3)CC2)cc(Cl)c2cccnc12`, 25.7%.

For `CCN(CC)S(=O)(=O)c1ccc(NC(=O)c2cccnc2Cl)c(NC(=O)c2cccnc2Cl)c1`, the inhibition is 43.5% (active).

In the case of `FC(F)(F)c1nnc2c3ccccc3c(Cl)nn12`, the inhibition is 79.9% (active). The figure for `CN(NC(=O)c1ccccc1)c1nc2ccccc2nc1C(F)(F)F` is 68.8% (active); for `COc1ccc2sc(-c3ccc(S(C)(=O)=O)cc3)c(C#Cc3cncn3C)c2c1` it is 44.8% (active); for `COc1ccc(Nc2ncnc3ccc(Br)cc23)c(OC)c1` it is 24.3%.

As for `O=C(CCCN1C(=O)/C(=C\c2ccco2)SC1=S)Nc1cccc2ccccc12`, the inhibition is 28.5%. The figure for `O=C(NNc1ccccc1Cl)C(O)(c1cccc(C(F)(F)F)c1)c1cccc(C(F)(F)F)c1` is 87.9% (active).
